In the supplement of paper PMC10849652:
Targets with a hit are over-represented here; the source holds about 7,900 in all. About 0.6% of all pairs of compound and target were hits. A number with no mark means an inactive call.

compound: Cc1nc(Nc2ncc(C(=O)Nc3c(C)cccc3Cl)s2)cc(N2CCN(CCO)CC2)n1 [dasatinib]; assay: log2 fold change, soluble protein after heating vs DMSO (PISA); higher = thermal stabilisation; K562 cells, 10 uM, 30 min; active = over 0.2 and 3.5 SD of the protein, either way, in both replicates (recomputed)
Summary of the method: (§1)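 Thermal stability values are relative to control samples and come from duplicates. They are expressed as log2 fold changes. For measurement, K562 cells (2×10^6 cells/mL) received 10 μM compound for 30 min, and aliquots were heated for 3 min over 48°C-58°C, pooled, and extracted at 4°C in PBS with 0.5% NP-40. Soluble protein, the supernatant after 21,000xg for 90 min, was quantified by TMTpro 16plex LC-MS/MS with equalised channel sums.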

Chain of UniProt P61960 (P61960 whole entry, looked up): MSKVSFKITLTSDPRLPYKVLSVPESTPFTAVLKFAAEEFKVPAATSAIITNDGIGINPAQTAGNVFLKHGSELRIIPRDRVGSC
Chain of UniProt P36406 (P36406 whole entry, looked up): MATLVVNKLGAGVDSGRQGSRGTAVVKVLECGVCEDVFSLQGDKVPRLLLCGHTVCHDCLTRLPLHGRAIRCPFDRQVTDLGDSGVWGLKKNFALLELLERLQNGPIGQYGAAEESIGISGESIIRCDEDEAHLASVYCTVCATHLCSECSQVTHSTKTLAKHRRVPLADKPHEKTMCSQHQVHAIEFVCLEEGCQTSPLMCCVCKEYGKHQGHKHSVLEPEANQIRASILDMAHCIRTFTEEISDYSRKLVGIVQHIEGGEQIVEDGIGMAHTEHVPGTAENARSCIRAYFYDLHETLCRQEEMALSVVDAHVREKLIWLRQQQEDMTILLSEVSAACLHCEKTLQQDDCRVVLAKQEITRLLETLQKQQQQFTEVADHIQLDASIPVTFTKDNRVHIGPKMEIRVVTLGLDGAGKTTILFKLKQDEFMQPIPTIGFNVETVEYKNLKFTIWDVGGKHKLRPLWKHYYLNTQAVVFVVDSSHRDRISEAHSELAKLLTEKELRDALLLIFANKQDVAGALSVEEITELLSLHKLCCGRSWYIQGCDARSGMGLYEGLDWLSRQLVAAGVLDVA
Chain of UniProt Q5U3C3 (Q5U3C3 whole entry, looked up): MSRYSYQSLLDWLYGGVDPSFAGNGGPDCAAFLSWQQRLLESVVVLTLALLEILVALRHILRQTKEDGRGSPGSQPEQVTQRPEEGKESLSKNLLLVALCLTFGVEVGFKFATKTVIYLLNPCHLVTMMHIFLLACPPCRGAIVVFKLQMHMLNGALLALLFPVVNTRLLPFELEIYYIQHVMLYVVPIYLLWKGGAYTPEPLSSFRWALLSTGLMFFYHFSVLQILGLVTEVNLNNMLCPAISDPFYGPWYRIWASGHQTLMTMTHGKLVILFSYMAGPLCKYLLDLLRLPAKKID
Chain of UniProt Q9NX01 (Q9NX01 whole entry, looked up): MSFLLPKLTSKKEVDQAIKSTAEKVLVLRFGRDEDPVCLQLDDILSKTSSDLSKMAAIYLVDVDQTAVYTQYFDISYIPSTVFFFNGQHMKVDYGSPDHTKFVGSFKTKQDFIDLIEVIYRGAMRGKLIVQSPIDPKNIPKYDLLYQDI
Chain of UniProt Q96DX7 (Q96DX7 whole entry, looked up): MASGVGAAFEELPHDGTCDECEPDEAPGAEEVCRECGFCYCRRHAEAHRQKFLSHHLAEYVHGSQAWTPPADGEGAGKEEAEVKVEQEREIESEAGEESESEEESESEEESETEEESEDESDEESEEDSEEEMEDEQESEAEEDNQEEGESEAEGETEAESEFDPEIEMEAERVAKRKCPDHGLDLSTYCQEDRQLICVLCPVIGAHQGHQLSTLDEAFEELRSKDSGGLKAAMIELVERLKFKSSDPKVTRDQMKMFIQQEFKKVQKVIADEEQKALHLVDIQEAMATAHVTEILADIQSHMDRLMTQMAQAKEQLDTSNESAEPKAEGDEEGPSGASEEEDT
Chain of UniProt O95155 (O95155 whole entry, looked up): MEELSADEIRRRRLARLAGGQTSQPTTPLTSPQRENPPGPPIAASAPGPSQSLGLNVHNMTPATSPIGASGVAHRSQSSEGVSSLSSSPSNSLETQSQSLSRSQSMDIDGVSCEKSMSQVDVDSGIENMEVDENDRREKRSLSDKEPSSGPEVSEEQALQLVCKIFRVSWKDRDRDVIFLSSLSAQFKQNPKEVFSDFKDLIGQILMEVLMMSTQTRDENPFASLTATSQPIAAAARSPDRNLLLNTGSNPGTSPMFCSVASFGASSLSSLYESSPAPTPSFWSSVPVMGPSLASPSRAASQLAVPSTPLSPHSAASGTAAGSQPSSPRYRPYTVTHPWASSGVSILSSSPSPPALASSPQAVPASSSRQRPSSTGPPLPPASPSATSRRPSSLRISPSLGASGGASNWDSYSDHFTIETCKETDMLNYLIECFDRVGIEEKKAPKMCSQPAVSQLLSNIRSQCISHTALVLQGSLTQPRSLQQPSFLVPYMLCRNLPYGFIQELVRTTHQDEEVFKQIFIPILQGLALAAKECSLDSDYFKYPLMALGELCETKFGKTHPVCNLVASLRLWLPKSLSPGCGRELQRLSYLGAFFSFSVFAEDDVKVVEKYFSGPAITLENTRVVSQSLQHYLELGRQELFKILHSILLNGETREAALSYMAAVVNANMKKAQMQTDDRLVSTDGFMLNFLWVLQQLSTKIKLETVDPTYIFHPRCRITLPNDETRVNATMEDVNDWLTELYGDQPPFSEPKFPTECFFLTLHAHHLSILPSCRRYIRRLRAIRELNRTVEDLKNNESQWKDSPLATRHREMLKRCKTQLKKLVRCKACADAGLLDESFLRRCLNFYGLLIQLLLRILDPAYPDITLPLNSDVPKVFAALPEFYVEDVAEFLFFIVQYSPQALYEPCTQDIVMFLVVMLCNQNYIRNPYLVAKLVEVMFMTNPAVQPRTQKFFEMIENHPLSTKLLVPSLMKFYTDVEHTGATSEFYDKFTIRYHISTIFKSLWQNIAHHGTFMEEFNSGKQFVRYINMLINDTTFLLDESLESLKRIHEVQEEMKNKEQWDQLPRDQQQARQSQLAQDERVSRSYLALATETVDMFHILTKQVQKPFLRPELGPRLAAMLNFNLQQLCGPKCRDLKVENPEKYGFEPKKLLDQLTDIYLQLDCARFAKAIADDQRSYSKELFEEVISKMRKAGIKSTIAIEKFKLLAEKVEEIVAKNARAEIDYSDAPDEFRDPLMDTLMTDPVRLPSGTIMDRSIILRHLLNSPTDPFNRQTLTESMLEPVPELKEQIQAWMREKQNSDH
Chain of UniProt A6NIH7 (A6NIH7 whole entry, looked up): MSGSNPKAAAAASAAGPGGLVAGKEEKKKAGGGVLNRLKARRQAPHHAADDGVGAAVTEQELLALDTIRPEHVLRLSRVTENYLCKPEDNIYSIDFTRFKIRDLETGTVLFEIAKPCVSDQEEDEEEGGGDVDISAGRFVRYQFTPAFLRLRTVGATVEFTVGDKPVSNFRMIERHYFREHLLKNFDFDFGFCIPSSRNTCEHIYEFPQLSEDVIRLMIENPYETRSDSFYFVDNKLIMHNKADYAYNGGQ
Chain of UniProt Q641Q2 (Q641Q2 whole entry, looked up): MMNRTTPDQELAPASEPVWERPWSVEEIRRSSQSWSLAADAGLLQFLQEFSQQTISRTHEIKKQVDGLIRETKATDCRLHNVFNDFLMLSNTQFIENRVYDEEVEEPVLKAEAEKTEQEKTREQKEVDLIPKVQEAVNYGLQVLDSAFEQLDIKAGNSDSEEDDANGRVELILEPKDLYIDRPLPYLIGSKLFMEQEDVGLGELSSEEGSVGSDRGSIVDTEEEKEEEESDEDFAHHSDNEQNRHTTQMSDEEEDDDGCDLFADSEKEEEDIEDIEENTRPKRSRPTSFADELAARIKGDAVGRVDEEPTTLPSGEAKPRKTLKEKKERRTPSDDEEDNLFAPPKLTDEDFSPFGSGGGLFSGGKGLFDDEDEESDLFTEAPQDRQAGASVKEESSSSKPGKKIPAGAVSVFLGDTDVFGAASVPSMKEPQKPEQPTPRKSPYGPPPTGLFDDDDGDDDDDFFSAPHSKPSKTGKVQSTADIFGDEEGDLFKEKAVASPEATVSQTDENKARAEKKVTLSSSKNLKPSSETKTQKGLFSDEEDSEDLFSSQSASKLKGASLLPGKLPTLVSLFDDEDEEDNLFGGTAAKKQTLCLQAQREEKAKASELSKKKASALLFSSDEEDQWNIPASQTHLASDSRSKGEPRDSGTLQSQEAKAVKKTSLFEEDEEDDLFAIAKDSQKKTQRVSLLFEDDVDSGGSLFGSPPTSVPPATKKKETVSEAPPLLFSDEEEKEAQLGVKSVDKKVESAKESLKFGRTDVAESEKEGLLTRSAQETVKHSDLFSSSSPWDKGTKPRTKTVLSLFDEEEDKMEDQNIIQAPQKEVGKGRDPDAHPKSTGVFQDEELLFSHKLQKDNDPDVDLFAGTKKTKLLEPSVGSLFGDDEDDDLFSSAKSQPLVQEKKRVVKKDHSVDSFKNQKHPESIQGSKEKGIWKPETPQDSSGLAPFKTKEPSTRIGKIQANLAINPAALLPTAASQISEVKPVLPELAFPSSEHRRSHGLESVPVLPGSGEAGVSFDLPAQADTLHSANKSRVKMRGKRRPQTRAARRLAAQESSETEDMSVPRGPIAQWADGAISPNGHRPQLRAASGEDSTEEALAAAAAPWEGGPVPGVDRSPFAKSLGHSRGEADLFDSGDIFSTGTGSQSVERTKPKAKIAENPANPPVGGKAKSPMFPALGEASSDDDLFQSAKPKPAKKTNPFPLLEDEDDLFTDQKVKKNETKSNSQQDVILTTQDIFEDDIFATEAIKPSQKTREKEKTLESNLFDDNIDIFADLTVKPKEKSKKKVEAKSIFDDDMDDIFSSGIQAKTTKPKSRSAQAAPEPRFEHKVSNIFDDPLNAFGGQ
Chain of UniProt Q16763 (Q16763 whole entry, looked up): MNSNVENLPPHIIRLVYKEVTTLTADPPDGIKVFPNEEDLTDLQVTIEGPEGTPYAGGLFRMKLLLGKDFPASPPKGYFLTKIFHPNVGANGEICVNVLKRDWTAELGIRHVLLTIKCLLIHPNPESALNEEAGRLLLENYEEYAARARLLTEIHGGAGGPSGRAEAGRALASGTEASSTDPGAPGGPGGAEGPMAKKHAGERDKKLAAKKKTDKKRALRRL
Chain of UniProt Q7Z7E8 (Q7Z7E8 whole entry, looked up): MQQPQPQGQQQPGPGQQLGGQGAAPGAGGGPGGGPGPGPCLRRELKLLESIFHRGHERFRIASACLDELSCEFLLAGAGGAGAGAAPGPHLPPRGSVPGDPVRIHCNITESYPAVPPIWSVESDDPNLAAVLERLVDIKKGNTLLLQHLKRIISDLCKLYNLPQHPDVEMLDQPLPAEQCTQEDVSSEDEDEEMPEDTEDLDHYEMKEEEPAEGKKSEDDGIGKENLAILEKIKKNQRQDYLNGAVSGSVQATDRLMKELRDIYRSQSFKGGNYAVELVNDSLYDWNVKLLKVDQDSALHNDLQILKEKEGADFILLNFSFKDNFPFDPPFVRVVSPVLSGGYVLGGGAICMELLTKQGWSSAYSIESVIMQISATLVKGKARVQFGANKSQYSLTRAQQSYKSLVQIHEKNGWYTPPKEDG

| Target | log2 fold change |
| --- | --- |
| TRIM44 (UniProt Q96DX7) | -0.029 |
| TRIM23 (UniProt P36406) | -0.004 |
| VPS28 (UniProt Q9UK41) | -0.209 |
| UBE2D1 (UniProt P51668) | -0.083 |
| TMEM268 isoform 3 (UniProt Q5VZI3) | -0.194 |
| WASHC2A (UniProt Q641Q2) | 0.022 |
| UBE4B isoform 4 (UniProt O95155) | -0.069 |
| TRAPPC6B (UniProt Q86SZ2) | -0.042 |
| TSPAN13 (UniProt O95857) | -0.163 |
| TMEM8A (UniProt Q9HCN3) | -0.409 |
| WEE1 (UniProt P30291) | 0.805 (active) |
| UNC119B (UniProt A6NIH7) | 0.069 |
| UBIAD1 (UniProt Q9Y5Z9) | 0.176 |
| USP48 isoform 8 (UniProt Q86UV5) | -0.139 |
| TMEM164 (UniProt Q5U3C3) | 0.048 |
| UFM1 isoform 2 (UniProt P61960) | 0.116 |

| Target | log2 fold change |
| --- | --- |
| TUT4 (UniProt Q5TAX3) | -0.105 |
| TMEM41A (UniProt Q96HV5) | 0.054 |
| TMEM184C (UniProt Q9NVA4) | 0.116 |
| XIAP (UniProt P98170) | -0.027 |
| TMEM106B (UniProt Q9NUM4) | 0.098 |
| TXNL4B (UniProt Q9NX01) | -0.042 |
| UBE2S (UniProt Q16763) | 0.001 |
| VKORC1 (UniProt Q9BQB6) | -0.049 |
| TMEM161A (UniProt Q9NX61) | -0.09 |
| VWA3B isoform 6 (UniProt Q502W6) | 0.148 |
| VPS37A (UniProt Q8NEZ2) | -0.168 |
| TTI1 (UniProt O43156) | -0.076 |
| UBE2Q1 (UniProt Q7Z7E8) | -0.101 |
| UBXN10 (UniProt Q96LJ8) | -0.032 |
| TMEM219 (UniProt Q86XT9) | -0.11 |

compound: Cc1ncc(-c2ccnc(Nc3ccc(S(C)(=O)=O)cc3)n2)n1C(C)C; assay: as above
Summary of the method: as §1

| Target | log2 fold change |
| --- | --- |
| TRIM44 (UniProt Q96DX7) | 0.026 |
| TRIM23 (UniProt P36406) | 0.088 |
| VPS28 (UniProt Q9UK41) | -0.019 |
| UBE2D1 (UniProt P51668) | -0.074 |
| TMEM268 isoform 3 (UniProt Q5VZI3) | 0.165 |
| WASHC2A (UniProt Q641Q2) | -0.012 |
| TMEM179B (UniProt Q7Z7N9) | -0.013 |
| UBE4B isoform 4 (UniProt O95155) | -0.024 |
| TRAPPC6B (UniProt Q86SZ2) | 0.021 |
| TMEM9B (UniProt Q9NQ34) | -0.015 |
| TSPAN13 (UniProt O95857) | -0.095 |
| TMEM8A (UniProt Q9HCN3) | 0.019 |
| WEE1 (UniProt P30291) | 0.311 |
| UNC119B (UniProt A6NIH7) | 0.173 |
| TRIM4 (UniProt Q9C037) | 0.058 |
| UBIAD1 (UniProt Q9Y5Z9) | -0.004 |
| USP48 isoform 8 (UniProt Q86UV5) | -0.073 |
| TMEM164 (UniProt Q5U3C3) | 0.037 |

| Target | log2 fold change |
| --- | --- |
| UFM1 isoform 2 (UniProt P61960) | 0.002 |
| TUT4 (UniProt Q5TAX3) | -0.116 |
| UBAP2L (UniProt F8W726) | -0.109 |
| TMEM41A (UniProt Q96HV5) | -0.049 |
| TMEM184C (UniProt Q9NVA4) | -0.009 |
| XIAP (UniProt P98170) | -0.288 |
| TMEM106B (UniProt Q9NUM4) | -0.007 |
| TXNL4B (UniProt Q9NX01) | 0.01 |
| UBE2S (UniProt Q16763) | 0.04 |
| VKORC1 (UniProt Q9BQB6) | -0.013 |
| TMEM161A (UniProt Q9NX61) | -0.021 |
| VWA3B isoform 6 (UniProt Q502W6) | -0.129 |
| VPS37A (UniProt Q8NEZ2) | -0.039 |
| TTI1 (UniProt O43156) | 0.039 |
| UBE2Q1 (UniProt Q7Z7E8) | -0.046 |
| TRABD (UniProt Q9H4I3) | -0.093 |
| UBXN10 (UniProt Q96LJ8) | -0.098 |
| TMEM219 (UniProt Q86XT9) | 0.032 |

compound: Cn1cc(-c2ccc3c(c2)CCN3C(=O)Cc2cccc(C(F)(F)F)c2)c2c(N)ncnc21; assay: as above
Summary of the method: as §1

| Target | log2 fold change |
| --- | --- |
| TRIM44 (UniProt Q96DX7) | 0.002 |
| TRIM23 (UniProt P36406) | 0.126 |
| VPS28 (UniProt Q9UK41) | 0.01 |
| UBE2D1 (UniProt P51668) | 0.036 |
| TMEM268 isoform 3 (UniProt Q5VZI3) | 0.112 |
| WASHC2A (UniProt Q641Q2) | -0.088 |
| TMEM179B (UniProt Q7Z7N9) | 0.154 |
| UBE4B isoform 4 (UniProt O95155) | -0.019 |
| TRAPPC6B (UniProt Q86SZ2) | 0.024 |
| TMEM9B (UniProt Q9NQ34) | 0.051 |
| TSPAN13 (UniProt O95857) | -0.038 |
| TMEM8A (UniProt Q9HCN3) | -0.046 |
| WEE1 (UniProt P30291) | -0.043 |
| UNC119B (UniProt A6NIH7) | 0.428 |
| TRIM4 (UniProt Q9C037) | 0.042 |
| UBIAD1 (UniProt Q9Y5Z9) | 0.052 |
| USP48 isoform 8 (UniProt Q86UV5) | -0.041 |

| Target | log2 fold change |
| --- | --- |
| TMEM164 (UniProt Q5U3C3) | 0.002 |
| UFM1 isoform 2 (UniProt P61960) | 0.045 |
| TUT4 (UniProt Q5TAX3) | -0.097 |
| TMEM184C (UniProt Q9NVA4) | 0.15 |
| XIAP (UniProt P98170) | 0.029 |
| TMEM106B (UniProt Q9NUM4) | 0.083 |
| TXNL4B (UniProt Q9NX01) | 0.007 |
| UBE2S (UniProt Q16763) | -0.002 |
| VKORC1 (UniProt Q9BQB6) | 0.105 |
| TMEM161A (UniProt Q9NX61) | -0.05 |
| VWA3B isoform 6 (UniProt Q502W6) | 0.045 |
| VPS37A (UniProt Q8NEZ2) | 0.048 |
| TTI1 (UniProt O43156) | 0.085 |
| UBE2Q1 (UniProt Q7Z7E8) | -0.012 |
| TRABD (UniProt Q9H4I3) | 0.145 |
| UBXN10 (UniProt Q96LJ8) | -0.075 |
| TMEM219 (UniProt Q86XT9) | 0.092 |
